Assay outcomes (PubChem)
Shown are actives, neighbours in structure and some others; about 7.6% of the full set was active somewhere.
Cy5 interf NS3h: Cy5 fluorescence quenchers or enhancers, artefact control for HCV NS3 helicase inhibitor project, biochemical, ChemBridge library, Cy5 readout; Cy5-dT15 DNA with NS3h, fluorescence interference; actives lie on both sides; signal over control mean, under 1 quenches; 16,000 tested, 6% active; fluorescence interference ratio at 100 µM;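 active = compound fluorescence over control fluorescence at most 0.8, a quencher, or at least a set upper limit, an enhancer; inactive = ratio between 0.8 and the set upper limit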
NS3h inh CB: HCV NS3 helicase inhibitors, primary screen, biochemical, fluorescence polarization, ChemBridge library | NS3h Cy5-dT15 DNA binding | 16,000 tested, 1.6% active | inhibition, % at 100 µM;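 active = inhibition above the average over every tested compound plus 3 SD, cut at about 40% in these data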
NS3h confirm: HCV NS3 helicase inhibitors, retest, confirmation, biochemical, fluorescence polarization, ChemBridge library; shares compounds with NS3h inh CB; NS3h binding to Cy5-dT15 DNA; inhibition, % at 100 µM; 240 tested, 20% active; AID 720485, 2013;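 active = percent inhibition of 50% or more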
SSB FP counter: E. coli SSB-DNA binding inhibitors, counter-screen for HCV NS3 helicase inhibitor project, biochemical, fluorescence polarization, selected ChemBridge compounds; shares compounds with NS3h inh CB; E. coli SSB binding Cy5-dT15; inhibition, % at 100 µM; 240 tested, 40% active;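 active = inhibition of at least 50%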;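 also: displacers lower Cy5 polarization so higher inhibition means more SSB displaced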
Target sequence (P0AGE0 whole entry, looked up): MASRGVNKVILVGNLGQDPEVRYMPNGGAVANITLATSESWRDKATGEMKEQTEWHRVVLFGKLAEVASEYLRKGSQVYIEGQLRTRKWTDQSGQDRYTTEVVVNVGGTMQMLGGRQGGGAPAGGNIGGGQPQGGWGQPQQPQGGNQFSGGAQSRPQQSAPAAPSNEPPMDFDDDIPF
Cy5 SSB fluor CB: Cy5 fluorescence interference with SSB-bound oligo, artefact control for HCV NS3 helicase inhibitor project, biochemical, E. coli SSB, selected ChemBridge compounds | shares compounds with NS3h inh CB | Cy5-dT15/E. coli SSB fluorescence interference; actives lie on both sides | AID 720487, 2013 | fluorescence interference ratio at 100 µM | 240 tested, 8% active;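 active = fluorescence interference ratio at or above 1.2, signal boosting, or at or below 0.8, signal quenching; inactive = ratio between 0.8 and 1.2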;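 also: ratio of compound well signal to mean negative control signal so 1 means no effect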
Cy5 fluor confirm: Cy5-DNA-NS3h complex fluorescence interference, confirmation, artefact control for HCV NS3 helicase inhibitor project, biochemical, ChemBridge library. shares compounds with NS3h inh CB. Cy5-dT15 DNA/NS3h fluorescence interference counterscreen. fluorescence interference ratio at 100 µM, hits read low. 240 tested, 44% active. AID 720489, 2013;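 active = fluorescence interference ratio at or below 0.8 quencher or at or above a set limitenhancer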;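 also: ratio of compound fluorescence to mean of negative controls so 1 means no interference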
Active calls of the source: *; ! = a repeat was not active.

CC1=NN(c2ccccc2)C(=O)C1=Cc1c(O)[nH]c(=O)[nH]c1=O was read as Cy5 interf NS3h 0.71* and NS3h inh CB 14.
O=C1NC(=S)NC(=O)C1=Cc1ccc(-c2cc(Cl)c([N+](=O)[O-])cc2Cl)o1 was read as Cy5 interf NS3h 0.88 and NS3h inh CB 25.
For COc1ccc(OP(=O)(Oc2ccccc2)Oc2ccc(OC)cc2)cc1 the results were Cy5 interf NS3h 0.99 and NS3h inh CB 10.
Screening Oc1ccc(Br)cc1CN1CCN(Cc2ccccc2F)CC1 returned Cy5 interf NS3h 0.89 and NS3h inh CB -11.
CC(Nc1ccc([N+](=O)[O-])c2cccnc12)c1ccc(Br)cc1 (stereo not given) was read as Cy5 interf NS3h 0.68* and NS3h inh CB 26.
`COc1ccc2[nH]cc(CCN)c2c1` gave Cy5 interf NS3h 0.76* and NS3h inh CB 7.
CCN1CCN(c2ccc(C(F)(F)F)cn2)CC1 was read as Cy5 interf NS3h 0.98 and NS3h inh CB -15.
`O=C(Cn1c[n+]([N-][N+](=O)[O-])cn1)N1CCN(C(=O)Cn2c[n+]([N-][N+](=O)[O-])cn2)CC1` gave Cy5 interf NS3h 1.1 and NS3h inh CB 0.
`Cc1cc([N+](=O)[O-])nn1CC(=O)Nc1ccc(Cl)cc1C(=O)c1ccccc1` gave Cy5 interf NS3h 0.57* and NS3h inh CB 9.
O=C1NC(=O)N(c2ccccc2)C(=O)/C1=C\c1ccc(-c2ccc(C(=O)O)cc2)o1 was read as Cy5 interf NS3h 0.95, NS3h inh CB 83*, NS3h confirm 91*, SSB FP counter 94*, Cy5 SSB fluor CB 0.84 and Cy5 fluor confirm 0.76*.
Screening O=c1oc2ccccc2c2c1C(c1ccc(Cl)cc1)c1c(c3ccccc3oc1=O)O2 returned Cy5 interf NS3h 1 and NS3h inh CB 5.
For COc1cccc(CN2CCN(Cc3cc(Br)ccc3O)CC2)c1 the results were Cy5 interf NS3h 0.94 and NS3h inh CB 1.
For Cc1ccc(C)n1-c1ccc(N2CCNCC2)c([N+](=O)[O-])c1 the results were Cy5 interf NS3h 0.32* and NS3h inh CB -18.
Screening O=[N+]([O-])c1ccc(N2CCCC2)c(F)c1Br returned Cy5 interf NS3h 0.84 and NS3h inh CB -3.
Screening O=P(Oc1ccccc1)(Oc1ccccc1)C(NCc1ccccc1)c1ccccc1 (stereo not given) returned Cy5 interf NS3h 1 and NS3h inh CB 4.
For Cc1ccc(-n2c(C)cc(/C=C3\C(=O)NC(=S)N(c4ccccc4)C3=O)c2C)cc1 the results were Cy5 interf NS3h 0.97 and NS3h inh CB 0.
Cc1cc(C=C2C(=O)NC(=O)NC2=O)c(C)n1C was read as Cy5 interf NS3h 0.93 and NS3h inh CB -2.
Screening COc1ccccc1-n1c(/C=C/c2cccnc2)nc2ccccc2c1=O returned Cy5 interf NS3h 0.99 and NS3h inh CB -10.
For COc1ccccc1CNCCc1ccc(Cl)cc1 the results were Cy5 interf NS3h 1.1 and NS3h inh CB -6.
Screening COC(=O)C(=O)/C(=C\c1ccc(-c2ccccc2[N+](=O)[O-])o1)C(=O)c1ccccc1 returned Cy5 interf NS3h 0.94 and NS3h inh CB 16.
O=C(Nc1ccc(Cl)cc1C(=O)c1ccccc1)c1cncc(Br)c1 was read as Cy5 interf NS3h 0.94 and NS3h inh CB 11.
O=[N+]([O-])c1ccc(NCCCO)c2ncccc12 was read as Cy5 interf NS3h 0.93 and NS3h inh CB -14.
Screening COC(=O)c1[nH]cnc1C(=O)Nc1ccc(Cl)cc1C(=O)c1ccccc1 returned Cy5 interf NS3h 0.72*! and NS3h inh CB 16.
For O=[N+]([O-])c1ccc(NCC(O)c2ccccc2)c2ncccc12 (stereo not given) the results were Cy5 interf NS3h 0.65* and NS3h inh CB 36.
For O=C(Cn1c[n+]([N-][N+](=O)[O-])cn1)Nc1ccc(NC(=O)Cn2c[n+]([N-][N+](=O)[O-])cn2)cc1 the results were Cy5 interf NS3h 0.76* and NS3h inh CB -6.
`COc1ccc(C=C2C(=O)NC(=S)NC2=O)c(OC)c1` gave Cy5 interf NS3h 0.78* and NS3h inh CB 11.
Screening Cc1ccc(NC(=O)c2nc[nH]c2C(=O)Nc2ccc(Br)cc2C(=O)c2ccccc2)cc1 returned Cy5 interf NS3h 1.1 and NS3h inh CB -2.
CC1=[N+]([O-])C(C(=O)c2ccccc2)N(O)C1(C)C (stereo not given) was read as Cy5 interf NS3h 1 and NS3h inh CB 2.
For COc1cccc(C=C2C(=O)NC(=O)NC2=O)c1 the results were Cy5 interf NS3h 0.98 and NS3h inh CB 32.
`CC(C)COP(C)(=S)/C(C#N)=C(\OC(=O)c1ccccc1)c1ccccc1` (stereo not given) gave Cy5 interf NS3h 0.96 and NS3h inh CB -2.
`Oc1ccc(Br)cc1CN1CCN(Cc2cccc(Cl)c2)CC1` gave Cy5 interf NS3h 1.1 and NS3h inh CB 9.
Cc1ccc(N2C(=O)/C(=C/c3ccc(-c4cccc(C(=O)O)c4)o3)C(=O)NC2=S)cc1 was read as Cy5 interf NS3h 1, NS3h inh CB 83*, NS3h confirm 55*, SSB FP counter 105*, Cy5 SSB fluor CB 0.81 and Cy5 fluor confirm 0.93.
Screening O=C1NC(=S)N(c2ccccc2)C(=O)/C1=C/c1ccc(-c2ccc(C(=O)O)c(Cl)c2)o1 returned Cy5 interf NS3h 1.1, NS3h inh CB 68*, NS3h confirm 66*, SSB FP counter 95*, Cy5 SSB fluor CB 0.84 and Cy5 fluor confirm 0.93.
Screening CCCc1ccc(OCCNc2ccc([N+](=O)[O-])c3cccnc23)cc1 returned Cy5 interf NS3h 1 and NS3h inh CB 11.
Cc1cccc(C(=O)NC(Oc2ccccc2[N+](=O)[O-])C(Cl)(Cl)Cl)c1 (stereo not given) was read as Cy5 interf NS3h 0.91 and NS3h inh CB 4.
`Cc1ccc(N2C(=O)NC(=O)/C(=C\C=C\c3ccccc3)C2=O)cc1` gave Cy5 interf NS3h 0.91 and NS3h inh CB 14.
Screening Cc1cc(C=C2C(=O)NC(=O)NC2=O)c(C)n1-c1cccnc1 returned Cy5 interf NS3h 1.1, NS3h inh CB 47*, NS3h confirm -3, SSB FP counter 8, Cy5 SSB fluor CB 1 and Cy5 fluor confirm 0.76*.
Screening CC1(C)C(=O)N(c2ccccc2)C(=O)N(c2ccccc2)C1=O returned Cy5 interf NS3h 0.94 and NS3h inh CB -1.
`N#CC1=C(N)Oc2c(c(=O)oc3ccccc23)C1c1cccc([N+](=O)[O-])c1` (stereo not given) gave Cy5 interf NS3h 1.1 and NS3h inh CB 19.
